Test [1] can be described thus: AP1 Signaling Pathway (AID 357). Also: % is scaled to controls: 0 for no effect and ±100 for the full control effect. As to conditions: ME-180 (cervical carcinoma) AP-1-bla reporter, EGF-induced, beta-lactamase ratio, 5 h; at 17.2 µM (top of the series) unless noted. The gist of the method:
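ME-180 cells with beta-lactamase reporter under AP-1 response element, stimulated with EC50 EGF; compounds tested in titration series, 5 h at 37 °C. CCF4 substrate added 2.5 h at room temperature; 460/530 nm emission ratio gave %activity and AC50.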

The nature of test [2]: NFAT Signaling Pathway (AID 444).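 Also: carbachol stimulus at about its EC50 of 1 µM final; % is scaled to controls: 0 for no effect and ±100 for the full control effect.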 As to conditions: Jurkat NFAT-bla M1, carbachol, beta-lactamase ratio, 5 h; at 17.2 µM (top of the series) unless noted. The gist of the method: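 Jurkat cells carrying an NFAT-driven β-lactamase reporter and co-transfected muscarinic M1 receptor were treated with compound plus carbachol (1 uM final, an EC50 level) for 5 h at 37 °C. CCF4 loading followed for 1 h at RT; 460/530 nm ratio gave %activity.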

The target in test [3] is Glucocorticoid receptor (Homo sapiens) (UniProt P04150). Put plainly: GR-GFP Redistribution (AID 450;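 active = compounds whose dose series gives a full or clear partial fitted curve of increased nuclear translocation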; also: potency is read from the fitted curve at half-maximal effect). To be noted: U2OS GR-GFP nuclear translocation, laser cytometry, 2 h; series mostly up to 20.6 µM.
Sequence of Glucocorticoid receptor (Homo sapiens) (P04150 whole entry, looked up): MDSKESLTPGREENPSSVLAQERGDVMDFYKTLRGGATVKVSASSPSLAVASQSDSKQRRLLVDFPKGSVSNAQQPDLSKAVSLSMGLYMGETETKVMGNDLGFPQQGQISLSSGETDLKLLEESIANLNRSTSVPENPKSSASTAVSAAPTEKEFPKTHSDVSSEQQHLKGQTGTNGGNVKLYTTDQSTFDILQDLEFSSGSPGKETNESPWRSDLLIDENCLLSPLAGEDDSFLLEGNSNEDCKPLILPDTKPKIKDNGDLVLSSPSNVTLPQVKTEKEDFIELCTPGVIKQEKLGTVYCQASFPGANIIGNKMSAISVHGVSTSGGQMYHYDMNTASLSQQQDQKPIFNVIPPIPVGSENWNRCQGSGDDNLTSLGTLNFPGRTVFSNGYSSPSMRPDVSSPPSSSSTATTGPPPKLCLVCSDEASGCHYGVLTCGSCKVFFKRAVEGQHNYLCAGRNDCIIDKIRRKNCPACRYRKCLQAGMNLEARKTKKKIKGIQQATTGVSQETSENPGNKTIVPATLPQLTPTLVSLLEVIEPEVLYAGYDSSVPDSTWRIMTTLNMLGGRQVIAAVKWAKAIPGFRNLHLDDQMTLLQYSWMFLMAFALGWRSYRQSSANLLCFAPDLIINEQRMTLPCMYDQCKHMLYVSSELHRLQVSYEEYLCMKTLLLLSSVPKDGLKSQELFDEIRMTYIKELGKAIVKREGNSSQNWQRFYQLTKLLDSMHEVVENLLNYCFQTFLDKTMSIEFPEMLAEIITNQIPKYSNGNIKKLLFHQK
The target is the same in test [4]. As to the kind of experiment: GR-EFC Redistribution (AID 451; calls by dose curve; also: potency is read from the fitted curve at half-maximal effect). As to conditions: CHO-K1 GR-EFC translocation, beta-gal luminescence, 2 h. The gist of the method:
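CHO-K1 cells stably expressing nuclear-localized β-gal enzyme acceptor and GR fused C-terminally to the enzyme donor fragment; ligand-driven nuclear translocation restores β-gal by complementation. Compounds titrated up to 46 uM final, 2 h at 37 °C; luminescence read.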

The target in test [5] is 3',5'-cyclic-AMP phosphodiesterase 4B (Homo sapiens) (UniProt Q07343). Put plainly: qHTS Assay for Inhibitors of PDE-IV (AID 607; active = well fitted activation curve with a large enough effect in the main read-out, with a control signal flat, not every such curve was filed as active; also: % of control where 0% means no effect). As to conditions: HEK293 ACTOne CNG channel cells, membrane potential fluorescence; series mostly up to 22.9 µM. In outline: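 ACTOne HEK293 cells carry a modified cAMP-gated CNG channel and express endogenous PDE4; plated 1000 cells/well, compounds up to 22.9 uM final. Membrane-potential dye fluorescence (ex 535/em 590) was read; parental cells received 10 uM forskolin + 100 uM RO 20-1724.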
Sequence of 3',5'-cyclic-AMP phosphodiesterase 4B (Homo sapiens) (Q07343 whole entry, looked up): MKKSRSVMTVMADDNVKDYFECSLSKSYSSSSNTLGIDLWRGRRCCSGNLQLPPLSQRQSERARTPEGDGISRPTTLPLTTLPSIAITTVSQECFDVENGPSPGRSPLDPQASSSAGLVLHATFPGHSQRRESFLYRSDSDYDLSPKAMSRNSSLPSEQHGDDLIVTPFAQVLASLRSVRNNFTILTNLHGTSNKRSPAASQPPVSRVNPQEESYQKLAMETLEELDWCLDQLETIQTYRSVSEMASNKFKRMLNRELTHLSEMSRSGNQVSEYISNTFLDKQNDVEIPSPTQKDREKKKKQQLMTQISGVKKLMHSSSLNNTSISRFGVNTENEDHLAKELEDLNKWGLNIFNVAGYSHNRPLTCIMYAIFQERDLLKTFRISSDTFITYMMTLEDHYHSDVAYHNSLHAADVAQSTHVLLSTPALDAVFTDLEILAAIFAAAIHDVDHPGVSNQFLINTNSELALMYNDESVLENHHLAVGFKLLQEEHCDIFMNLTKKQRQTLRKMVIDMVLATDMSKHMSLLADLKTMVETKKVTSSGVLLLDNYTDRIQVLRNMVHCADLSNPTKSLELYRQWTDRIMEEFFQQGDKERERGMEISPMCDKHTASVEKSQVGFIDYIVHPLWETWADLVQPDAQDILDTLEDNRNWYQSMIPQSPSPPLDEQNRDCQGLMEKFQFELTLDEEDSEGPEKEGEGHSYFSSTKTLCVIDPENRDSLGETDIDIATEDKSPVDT
(In general: In qHTS, concentration-response curves come from the screen itself.)

Test [6] has as its target Cytochrome P450 2C9 (Homo sapiens) (UniProt P11712). Put plainly: qHTS Assay for Inhibitors and Substrates of Cytochrome P450 2C9 (AID 883; active = well fitted curve in the direction sought with a large enough effect; an effect the other way counts as inactive or inconclusive; also: % is scaled to controls: 0 for no effect and ±100 for the full control effect; nearly all actives have a fitted effect of over 60% in size). To be noted: recombinant CYP2C9, luciferin-H luminescence, 60 min; series mostly up to 57.1 µM. In outline:
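CYP2C9 deoxyluciferin hydroxylation, 37C, 60 min with NADPH regeneration; 10nM enzyme, 100uM Luciferin-H (KM). Glo detection reagent stopped reaction; luminescence normalized to sulphaphenazole (57uM) full inhibition.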

For test [7], the target named is Cytochrome P450 3A4 (Homo sapiens) (UniProt P08684). Put plainly: qHTS Assay for Activators of Cytochrome P450 3A4 (AID 885; active = well fitted curve in the direction sought with a large enough effect; an effect the other way counts as inactive or inconclusive; also: nearly all actives have a fitted effect of over 65% in size). To be noted: recombinant CYP3A4, Luciferin-PPXE luminescence, 60 min; series mostly up to 57.1 µM. The gist of the method:
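20nM CYP3A4 + 25uM Luciferin-PPXE (=KM), 200mM KPO4; cpd 10 min RT; NADPH regen, 60 min RT; stop w/ detection buffer, 20 min; luminescence. Normalized to 57 uM ketoconazole.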

Test [8] can be described thus: qHTS Assay for Identification of Small Molecule Agonists for Thrombopoietin (TPO) Signaling Pathway (AID 917; active = well fitted curve in the direction sought with a large enough effect; an effect the other way counts as inactive or inconclusive; also: % is scaled to controls: 0 for no effect and ±100 for the full control effect). To be noted: TPO signaling pathway reporter cells, agonist qHTS, stimulated with TPO at its EC50; series mostly up to 38.5 µM. The gist of the method: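 IL-3-dependent murine pro-B Ba/F3 cells, stably transfected with human TPO receptor and GpIIb-promoter luciferase, are incubated 24 hrs at 37 C with test compound and 26 pM TPO; luciferase signal is read after 10 min at room temperature.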

The target of test [9] is Muscarinic acetylcholine receptor M1 (Rattus norvegicus) (UniProt P08482). As to the kind of experiment: qHTS Assay for Antagonists of Acetylcholine Muscarinic M1 Receptor: Kinetic Measurement of Intracellular Calcium Response (AID 943; active = well fitted curve in the direction sought with a large enough effect; an effect the other way counts as inactive or inconclusive; also: potency is read from the fitted curve at half-maximal effect; nearly all actives have a fitted effect of over 75% in size). To be noted: M1-expressing cells, kinetic intracellular calcium fluorescence; series mostly up to 35.3 µM. The gist of the method: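 Intracellular calcium flux, recorded with Fluo-4 in a kinetic plate reader, served as signal; the response to carbachol at EC80 (100 nM final) was taken as maximal over minimal fluorescence after a 10 min compound pre-incubation in rat M1-CHO cells.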
Sequence of Muscarinic acetylcholine receptor M1 (Rattus norvegicus) (P08482 whole entry, looked up): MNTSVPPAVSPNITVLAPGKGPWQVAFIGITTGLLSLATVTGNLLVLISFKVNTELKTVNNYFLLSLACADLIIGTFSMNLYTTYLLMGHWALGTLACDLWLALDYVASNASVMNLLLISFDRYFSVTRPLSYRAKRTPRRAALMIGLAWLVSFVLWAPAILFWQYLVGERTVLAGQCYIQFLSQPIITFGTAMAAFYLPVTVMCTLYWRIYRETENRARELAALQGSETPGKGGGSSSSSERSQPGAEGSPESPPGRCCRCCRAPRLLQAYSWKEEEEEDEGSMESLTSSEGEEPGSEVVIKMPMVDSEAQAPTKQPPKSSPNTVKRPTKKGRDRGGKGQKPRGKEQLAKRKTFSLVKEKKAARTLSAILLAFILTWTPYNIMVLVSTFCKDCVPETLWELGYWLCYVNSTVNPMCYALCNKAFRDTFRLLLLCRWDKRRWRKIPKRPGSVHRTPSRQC

The target of test [10] is Pyruvate kinase (Leishmania mexicana) (UniProt Q27686). Put plainly: qHTS Validation Assay for Inhibitors of Leishmania Mexicana Pyruvate Kinase (AID 945; active = well fitted curve in the direction sought with a large enough effect; an effect the other way counts as inactive or inconclusive;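 also: 0% = DMSO only neutral control wells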). As to conditions: purified L. mexicana pyruvate kinase, enzyme activity, E451W mutant enzyme; series mostly up to 57.5 µM. The gist of the method:
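LmPYK E451W 0.2 nM; 0.5 mM PEP, 0.1 mM ADP, 7 mM MgCl2, 50 mM KCl, imidazole pH 7.2, 0.01% Tween 20, 0.05% BSA; 1 h RT; PKLight luminescence; DMSO-normalized.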

Test [11] addresses Pyruvate kinase PKM (Homo sapiens) (UniProt P14618). As to the kind of experiment: qHTS Assay for Activators of Human Muscle Pyruvate Kinase (AID 954; active = well fitted curve in the direction sought with a large enough effect, not every such curve was filed as active;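 also: 0% = uninhibited enzyme and -100% = no enzyme or full thiadiazolimine inhibition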). As to conditions: purified human muscle pyruvate kinase, luciferase-coupled luminescence, 1 h; series mostly up to 57.5 µM. The gist of the method:
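Luminescence from a luciferase ATP-detection/stop reagent reported PKM2 activity. Reactions contained 0.1 nM purified human enzyme, 0.5 mM PEP, 0.1 mM ADP and 7 mM MgCl2 at pH 7.2, run 1 h at RT.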

Test [12] concerns the target Alpha-galactosidase A (Homo sapiens) (UniProt P06280). Put plainly: Counterscreen for Glucocerebrosidase Inhibitors: qHTS Assay for Human alpha-Galactosidase at pH 4.5 (AID 992; active = well fitted curve in the direction sought with a large enough effect; an effect the other way counts as inactive or inconclusive; also: 0% is about no effect). To be noted: purified enzyme, fluorogenic substrate; series mostly up to 76.9 µM. In outline: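 Enzyme at 2 nM final was combined with compound (0.7 nM to 77 uM) and 80 uM 4-methylumbelliferyl alpha-D-galactopyranoside in 50 mM citric acid, 0.005% Tween-20, pH 4.5. After 20 min at room temperature, fluorescence was read (Ex 365/Em 440 nm); AC50 came from Hill fits.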

Test [13] addresses alpha-glucosidase (Oryza sativa, rice) (UniProt Q653V4). Put plainly: Counterscreen for Glucocerebrosidase Inhibitors: qHTS Assay for Rice alpha-Glucosidase at pH 5.0 (AID 997; active = well fitted curve in the direction sought with a large enough effect; an effect the other way counts as inactive or inconclusive;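 also: 0% = full activity with enzyme and -100% = basal without enzyme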). To be noted: rice alpha-glucosidase enzyme activity; series mostly up to 76.9 µM. In outline:
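Rice alpha-glucosidase (4 nM final) with 400 uM 4-methylumbelliferyl-alpha-D-glucopyranoside in citrate buffer pH 5.0, 20 min at room temperature, stopped at pH 10; fluorescence 365/440 nm, compounds 0.7 nM–77 uM, AC50 from Hill fits.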
A general note: A counterscreen serves to expose hits that act by an unwanted route or on another target.

Data on 12 compounds can be found in PubChem BioAssay (NCATS).

SMILES strings stand for the structures. Values without a mark were called inactive. Records with an inconclusive call do not appear. Active and inactive are the calls of the source. Unless noted, calls follow the shape of the dose curve; as a rule, active = well fitted curve in either direction with a large enough effect (not every such curve was filed as active); inconclusive = small, poorly fitted or top-dose-only effect, or another doubt; inactive = flat fitted curve, though single readings scatter.

Sequence of Alpha-galactosidase A (Homo sapiens) (P06280 whole entry, looked up): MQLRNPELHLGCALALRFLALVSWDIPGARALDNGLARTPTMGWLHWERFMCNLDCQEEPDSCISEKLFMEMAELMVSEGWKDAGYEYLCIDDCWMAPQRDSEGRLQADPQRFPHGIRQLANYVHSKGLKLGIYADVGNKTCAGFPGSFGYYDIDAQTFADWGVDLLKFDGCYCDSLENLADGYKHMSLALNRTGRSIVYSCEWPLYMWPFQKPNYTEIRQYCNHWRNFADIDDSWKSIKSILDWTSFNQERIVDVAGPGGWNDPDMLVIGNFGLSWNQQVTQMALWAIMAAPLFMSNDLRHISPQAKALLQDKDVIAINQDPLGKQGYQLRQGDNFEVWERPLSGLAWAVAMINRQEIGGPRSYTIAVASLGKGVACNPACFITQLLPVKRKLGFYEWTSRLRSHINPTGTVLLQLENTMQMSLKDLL
Sequence of Cytochrome P450 3A4 (Homo sapiens) (P08684 whole entry, looked up): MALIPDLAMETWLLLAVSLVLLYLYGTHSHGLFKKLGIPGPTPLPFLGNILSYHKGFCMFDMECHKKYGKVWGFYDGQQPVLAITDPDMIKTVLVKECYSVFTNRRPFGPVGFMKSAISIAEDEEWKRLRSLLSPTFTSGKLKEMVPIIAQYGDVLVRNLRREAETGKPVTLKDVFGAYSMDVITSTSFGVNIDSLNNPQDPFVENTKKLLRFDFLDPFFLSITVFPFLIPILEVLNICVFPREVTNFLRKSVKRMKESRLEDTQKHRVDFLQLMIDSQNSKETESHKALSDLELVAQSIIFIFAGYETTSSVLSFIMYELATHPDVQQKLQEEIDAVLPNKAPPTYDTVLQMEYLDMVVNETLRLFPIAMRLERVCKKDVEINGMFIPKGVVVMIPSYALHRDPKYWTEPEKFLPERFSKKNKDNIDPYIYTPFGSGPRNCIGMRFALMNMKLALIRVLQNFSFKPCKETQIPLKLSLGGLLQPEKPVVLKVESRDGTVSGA
Sequence of Cytochrome P450 2C9 (Homo sapiens) (P11712 whole entry, looked up): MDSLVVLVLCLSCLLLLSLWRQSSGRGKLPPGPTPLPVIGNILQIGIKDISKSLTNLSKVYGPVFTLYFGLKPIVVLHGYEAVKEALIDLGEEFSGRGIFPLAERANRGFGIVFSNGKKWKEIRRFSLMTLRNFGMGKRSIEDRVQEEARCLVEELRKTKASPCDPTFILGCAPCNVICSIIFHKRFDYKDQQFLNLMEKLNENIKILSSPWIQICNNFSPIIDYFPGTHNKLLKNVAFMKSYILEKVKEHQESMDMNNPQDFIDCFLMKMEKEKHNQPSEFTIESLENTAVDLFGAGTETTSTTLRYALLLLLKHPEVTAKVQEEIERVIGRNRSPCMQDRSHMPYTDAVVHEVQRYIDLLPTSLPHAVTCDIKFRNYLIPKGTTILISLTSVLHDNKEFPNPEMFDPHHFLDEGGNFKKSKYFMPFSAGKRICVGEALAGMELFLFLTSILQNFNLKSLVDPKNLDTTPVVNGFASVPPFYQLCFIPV
Sequence of Pyruvate kinase PKM (Homo sapiens) (P14618 whole entry, looked up): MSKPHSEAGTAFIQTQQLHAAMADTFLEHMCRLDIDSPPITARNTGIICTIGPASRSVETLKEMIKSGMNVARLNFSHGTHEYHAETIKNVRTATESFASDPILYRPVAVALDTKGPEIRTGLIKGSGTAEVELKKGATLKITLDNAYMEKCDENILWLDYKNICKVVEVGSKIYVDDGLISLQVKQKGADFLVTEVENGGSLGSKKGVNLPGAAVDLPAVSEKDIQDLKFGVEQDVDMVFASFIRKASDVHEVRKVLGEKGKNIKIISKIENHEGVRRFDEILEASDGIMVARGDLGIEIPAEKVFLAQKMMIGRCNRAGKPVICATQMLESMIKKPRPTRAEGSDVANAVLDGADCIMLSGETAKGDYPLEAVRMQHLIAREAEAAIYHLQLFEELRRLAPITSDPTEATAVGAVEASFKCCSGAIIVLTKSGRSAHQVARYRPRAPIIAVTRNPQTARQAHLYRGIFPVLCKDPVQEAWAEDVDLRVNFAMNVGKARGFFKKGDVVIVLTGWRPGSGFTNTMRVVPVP
Sequence of Pyruvate kinase (Leishmania mexicana) (Q27686 2-499 E452W): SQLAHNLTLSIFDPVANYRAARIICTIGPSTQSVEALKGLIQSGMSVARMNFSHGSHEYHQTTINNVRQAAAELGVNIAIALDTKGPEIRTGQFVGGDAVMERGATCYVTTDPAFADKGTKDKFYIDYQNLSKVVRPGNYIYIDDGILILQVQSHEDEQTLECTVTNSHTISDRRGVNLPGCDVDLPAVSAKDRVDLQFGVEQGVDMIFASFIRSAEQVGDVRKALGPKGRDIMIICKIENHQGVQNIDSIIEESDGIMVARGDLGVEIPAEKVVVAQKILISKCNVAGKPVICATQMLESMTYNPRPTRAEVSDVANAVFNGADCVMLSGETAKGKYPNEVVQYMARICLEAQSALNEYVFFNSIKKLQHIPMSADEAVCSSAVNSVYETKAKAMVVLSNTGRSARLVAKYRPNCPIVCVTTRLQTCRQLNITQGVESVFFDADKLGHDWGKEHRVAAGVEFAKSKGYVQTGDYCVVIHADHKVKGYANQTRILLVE

Turning to `Nc1nonc1-c1noc(-c2ccccc2)n1`, the activity change, negative = inhibition in [1] was 7.84%; in [2] it was -13.1%. In [3], the Potency is above 20.6 µM.
Take `CCCCCCCCCCCCCCCCCC(=O)NC[C@@H](COP(=O)([O-])OCC[N+](C)(C)C)OCC`: the activity change, negative = inhibition in test [1] was -12.5% [at 38 µM]; in test [2] it was 28.6% [at 38 µM] (active). The Potency in [3] is above 46 µM; in test [4], above 46 µM; in test [9], 7.08 µM (active). The Potency entry in [5], in test [6], in test [7], in [8] and in test [10] was “inactive” each time. For the same compound, the result in [11], in test [12] and in [13] was inactive.
Take `CCN(CC)CCCN1C(=O)C(=O)/C(=C(/O)c2ccc3c(c2)CC(C)O3)C1c1ccncc1` (stereo unspecified): the activity change, negative = inhibition in [1] is 0.667%; in [2] it was 13.1%. Moreover, in [3], the Potency was above 20.6 µM.
Taken in the same sequence, the figures for `CC(C)C1Cc2c(sc3c2c(=O)n(-c2ccccc2)c2nncn32)CO1` (stereo unspecified) were -6.58%, -10.2% and above 20.6 µM.
Taken in the same sequence, the figures for `COc1ccccc1C1/C(=C(/O)c2ccc(OC(C)C)cc2)C(=O)C(=O)N1c1cc(C)on1` (stereo unspecified) were -28.1%, 27.8% and above 20.6 µM.
Regarding `CC1(C)C2CCC1(C)C(OC(=O)CC(=O)O)C2` (stereo unspecified), the activity change, negative = inhibition in [1] was 4.82%; in test [2], 8.38%. In addition, in test [3], the Potency was above 20.6 µM.
Taken in the same sequence, the figures for `CCOC(=O)CCc1c(C)c(C#N)c2[nH]c3ccccc3n2c1=O` were -16.5%, -0.365% and above 20.6 µM.
Taken in the same sequence, the figures for `Cc1ccc(Oc2nc3c(c(=O)n(Cc4ccccc4F)c(=O)n3C)n2C)cc1` were -27.5%, 11.5% and above 20.6 µM.
In the case of `Cc1ccc(-c2nn3c(-c4cccc(Cl)c4)nnc3s2)cc1`, the values for the activity change, negative = inhibition in [1] and in test [2] were 24.6% and -1.56%, respectively. Moreover, the Potency in test [3] is above 20.6 µM.
For `CCC(=O)Nc1nc(C)c(Oc2ccccc2)c(=O)[nH]1` the same measures were 6.64%, 9.01% and above 20.6 µM.
For `COC(=O)/C(=C1/Oc2cc(C)oc(=O)c2S1)C(F)(F)F` the same measures were 7.82%, -131% (active) and above 20.6 µM.
For `Clc1ccc(SCc2cn3ccsc3n2)cc1`, the activity change, negative = inhibition was -22.5% in [1] and 9.85% in [2]. In addition, the Potency in test [3] is above 20.6 µM.
